Source: PubChem (The Scripps Research Institute Molecular Screening Center)
An excerpt weighted towards active compounds, which were near 2.4% of everything screened.
M1 ag – activates human CHRM1 receptor. P11229. CHO-K1 hM1, Fluo-8 calcium fluorescence, agonist mode; 0% DMSO, 100% acetylcholine EC100. activation, % at 3 µM. hit rate 0.33% among 360,000;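 active = activation above the run's mean compound activation plus 3 SD, cut at about 16% in these data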;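 also: peak over basal fluorescence ratio within a 140 s kinetic read after compound addition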
Target sequence (P11229 whole entry, looked up): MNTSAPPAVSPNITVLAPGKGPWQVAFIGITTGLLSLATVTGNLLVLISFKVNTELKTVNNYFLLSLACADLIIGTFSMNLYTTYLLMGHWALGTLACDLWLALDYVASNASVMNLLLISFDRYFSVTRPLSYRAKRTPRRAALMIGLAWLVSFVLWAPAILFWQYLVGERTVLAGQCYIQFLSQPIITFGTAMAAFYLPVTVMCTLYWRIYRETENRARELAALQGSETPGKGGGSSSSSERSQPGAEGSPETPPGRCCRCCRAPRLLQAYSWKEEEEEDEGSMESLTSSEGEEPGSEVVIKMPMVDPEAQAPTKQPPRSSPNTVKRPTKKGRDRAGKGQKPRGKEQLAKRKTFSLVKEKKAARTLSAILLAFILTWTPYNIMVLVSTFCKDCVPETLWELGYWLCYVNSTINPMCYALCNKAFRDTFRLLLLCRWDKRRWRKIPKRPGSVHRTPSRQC
M1 antag – human CHRM1 antagonism. inhibition, % at 3 µM. AID 588852. hit rate 1.3% among 360,000. CHO-K1 hM1, Fluo-8 calcium fluorescence, ACh EC80 antagonist. P11229;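 active = percent inhibition above its own plate's cutoff, namely the mean of that plate's compound wells plus 3 SD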;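 also: peak over basal fluorescence ratio during 140 s after agonist addition; 0% = ACh EC80 plus DMSO and 100% = DMSO alone without agonist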
M1 ag parental – counter-screen for M1 agonists: effect in parental CHO-K1 cells | Fluo-8 calcium fluorescence; scaled to maximal ATP response, vehicle zero | activation, % at 3 µM | hit rate 0.48% among 360,000 | AID 602248; in the data active = activation above about 15%;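 also: untransfected CHO-K1 host cells lacking M1 receptor as counterscreen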
CHRM1 PAM – human CHRM1 positive allosteric modulation; CHO-K1 hM1, Fluo-8 calcium fluorescence, ACh EC20; 0% = ACh EC20, 100% = maximal ACh; activation, % at 3 µM; hit rate 0.088% among 360,000; AID 588819; in the data active = activation above about 19%, passing the limit was not always enough
CHO-K1 Ca antag – M1 antagonist counterscreen hit in parental CHO-K1 cells | hit rate 0.6% among 360,000 | ATP-induced calcium, Fluo-8 fluorescence | inhibition, % at 3 µM;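 active = inhibition above a per-plate cutoff, the plate's mean sample inhibition plus 3 SD, cut at about 24% in these data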;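 also: 0% = DMSO plus EC80 ATP and 100% = DMSO alone without ATP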
CHO-K1 Ca PAM – M1 PAM counterscreen hit in parental CHO-K1 cells | ATP EC20, Fluo-8 calcium fluorescence; 0% at ATP EC20, 100% at ATP max | activation, % at 3 µM | hit rate 0.02% among 360,000;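 active = activation above the run cutoff, the mean activation of all test compounds plus 3 SD, cut at about 40% in these data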;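 also: peak over basal fluorescence ratio in a 140 s read after ATP addition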
* hit, by the source's call; . = no result shown.

SMILES	M1 ag	M1 antag	M1 ag parental	CHRM1 PAM	CHO-K1 Ca antag	CHO-K1 Ca PAM
CC/C(=N\O)c1c(O)c2c(n(-c3ccccc3)c1=O)CCCC2	-4	-2	0	-5	3	4
O=C(O)C(c1ccccc1)N1C(=O)c2ccccc2C1=O (configuration not stated)	1	-30	0	24	-4	7
COc1ccc(S(=O)(=O)Nc2ccc3c(c2)C(=O)N([C@H](C)CO)C[C@H](C)[C@@H](CN(C)C(=O)Nc2c(C)noc2C)OCCCC[C@H](C)O3)cc1	40*	2	1	-29	-17	22
CN(C)C1(CNC(=S)Nc2ccccc2C(F)(F)F)CCCCC1	50*	6	2	-6	-7	15
Cc1ccc(OCCOCCNC(C)C)c(Br)c1	-6	-28	0	-1	-8	20
CC1CCC(NC(=O)COc2ccc(C(=O)c3ccccc3)cc2)CC1 (configuration not stated)	-2	-17	2	10	4	-1
CC1(C)CC(=O)C=C(Nc2ccc(O)c(C(=O)O)c2)C1	2	-38	0	30*	14	6
CCC1CCCCN1Cc1ccc(CNC(=O)CCc2nnc3ccc(N4CCCCC4)nn23)o1 (configuration not stated)	-6	43*	0	-17	-10	-13
CN(C)c1ccc(CNC(=O)c2ccc(CNc3c(N4CCCCC4)c(=O)c3=O)cc2)cc1	-7	-12	0	27*	2	10
Nc1ncnc2c1ncn2[C@@H]1O[C@H](C(=O)N[C@H](CO)Cc2ccc(O)cc2)[C@@H](O)[C@H]1O	-2	-14	0	-1	-13	15
Cn1nnnc1SCC(=O)c1ccc(Br)s1	-5	20	0	-3	-4	-8
CC1(C)CC(=O)C2=C(C1)N=C1SCCC(=O)N1C2c1ccccc1 (configuration not stated)	-8	36*	0	-15	-11	0
Clc1cccc(-c2ccc(CNCc3ccccn3)o2)c1	-7	-5	4	6	-13	25
CCOC(=O)CC1COCCN1C(=O)c1cc(COc2ccc(F)cc2Cl)on1 (configuration not stated)	-1	-4	6	4	-2	16
COc1ccc(C[C@@H]2CN3C(=NC[C@@H]3C)N2CCNC(=O)c2ccc(C)c(Br)c2)cc1	-13	40*	0	-37	-6	1
COc1ccc(CN(C)C(=O)C2CCN(C(=O)Nc3ccccc3)CC2)cc1	0	19	1	-7	26*	-27
O=C(NCCN1CCC(n2c(=O)[nH]c3ccccc32)CC1)c1ccc(Cl)c(Cl)c1	.	.	6	.	-13	18
c1ccc(-c2ccccc2OCCOCCN2CCCCC2)cc1	-8	19	1	-14	-6	16
Cc1nc(C)c(C(=O)NNS(=O)(=O)c2ccc3ccccc3c2)s1	-2	15	10	-15	5	-4
CCOc1ccccc1-c1c2cc(O)c(=O)cc-2oc2cc(O)c(O)cc12	17*	1	17*	-4	3	11
O=C(NCc1ccccn1)C1CCCN(S(=O)(=O)c2ccc(Br)cc2)C1 (configuration not stated)	-6	8	0	-9	24*	-9
O=C1CC(c2ccco2)CC2=C1C1c3ccccc3C(=O)N1c1ccccc1N2 (configuration not stated)	-3	3	1	-5	-7	4
C/C(=N\NC(=O)Cc1ccc(Cl)c(Cl)c1)c1cccnc1	-3	-5	0	2	44*	7
COc1ccc(CCNC(=O)CNS(=O)(=O)c2ccc(Cl)cc2)cc1	7	1	8	-1	24*	-22
CN(CC(=O)Nc1ccc(F)cc1)C(=O)COc1ncnc2ccccc12	0	101*	6	-26	-5	18
CCOCCCNC(=O)CCc1nnc2ccc(N3CCCCC3)nn12	-6	-2	1	1	-18	4
Cc1ccc(C)c(NC(=O)Cn2nc(C(F)(F)F)cc2C2CC2)c1	1	-20	0	26*	-41	2
COC(=O)c1c(C(=O)OC)c(-c2ccc(F)cc2)n2c1CS(=O)(=O)C2	0	-17	0	13	4	2
